According to PubChem BioAssay AID488969 (Vanderbilt High Throughput Screening Facility, 2010):
The full ranking holds about 110,000 compounds; the median of “z-score” is about -0.1, and the highest 2% start at about 2. What follows is part of a selection rich in the highest values, with near analogues and random picks from the rest. Active and inactive are the calls of the source.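 Rule for the calls: active = z-score in the third read window above 3 or below -3; inactive = the rest.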

Target: Metabotropic glutamate receptor 8 (Rattus norvegicus) (UniProt P70579)
Sequence (P70579 whole entry, looked up): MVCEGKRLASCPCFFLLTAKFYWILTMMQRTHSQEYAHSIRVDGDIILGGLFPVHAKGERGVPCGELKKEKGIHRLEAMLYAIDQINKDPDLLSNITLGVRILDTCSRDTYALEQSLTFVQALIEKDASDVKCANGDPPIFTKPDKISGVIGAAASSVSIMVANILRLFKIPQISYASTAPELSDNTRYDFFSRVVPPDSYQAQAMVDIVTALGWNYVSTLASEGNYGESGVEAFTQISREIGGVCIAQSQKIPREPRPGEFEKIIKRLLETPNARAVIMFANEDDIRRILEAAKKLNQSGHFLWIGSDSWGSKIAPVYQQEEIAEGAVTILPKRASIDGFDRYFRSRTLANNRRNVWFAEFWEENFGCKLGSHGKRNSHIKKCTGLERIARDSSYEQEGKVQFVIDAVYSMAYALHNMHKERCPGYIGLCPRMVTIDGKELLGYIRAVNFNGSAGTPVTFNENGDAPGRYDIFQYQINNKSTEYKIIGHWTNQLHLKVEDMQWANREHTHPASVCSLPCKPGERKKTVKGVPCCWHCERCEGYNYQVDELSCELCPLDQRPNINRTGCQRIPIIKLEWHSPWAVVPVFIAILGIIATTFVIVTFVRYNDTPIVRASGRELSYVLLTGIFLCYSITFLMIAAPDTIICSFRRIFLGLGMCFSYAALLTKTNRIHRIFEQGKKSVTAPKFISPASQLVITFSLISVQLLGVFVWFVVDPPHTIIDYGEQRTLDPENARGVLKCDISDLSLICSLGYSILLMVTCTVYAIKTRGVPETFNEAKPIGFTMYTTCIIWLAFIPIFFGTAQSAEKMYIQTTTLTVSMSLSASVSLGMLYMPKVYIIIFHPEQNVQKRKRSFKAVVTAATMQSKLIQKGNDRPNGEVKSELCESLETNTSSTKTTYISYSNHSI
Experiment: mGluR8 Gi/Go-coupled signaling modulation – cell-based, rat, thallium flux, HTS, primary screen (AID 488969)
Conditions: HEK293 rat mGluR8, GIRK (G protein-gated inwardly rectifying potassium channel) thallium flux, FluoZin2; at 10 µM; stronger effect = higher value

Compound	z-score
Fc1ccc(NC2=NCCS2)cc1Cl	4.82 (active)
O=C1C2CCCN2C(c2ccc(Cl)cc2)N1c1ccccn1 (stereo not drawn)	2.77
S=C1CN=C(c2ccccc2Cl)c2cc(Cl)ccc2N1	14.6 (active)
Cn1cc(C(=O)Cc2ccccc2)c2ccccc21	0.166
O=C(NC(Cc1ccccc1)C(=O)N1CCC2(CC1)OCCO2)C1CCCCC1 (stereo not drawn)	0.317
Cc1ccc(C(O)(C(=O)NNC(=O)CN2CCN(C)CC2)c2ccc(C)cc2)cc1	-0.00637
CC(=NCCC(c1ccccc1)c1ccccc1)c1c(O)n(C)c(=O)n(C)c1=O	-0.488
O=C(c1cc2ccccc2oc1=O)N1CCC2(CC1)OCCO2	0.602
CCN(CC)Cc1c[nH]c2ccccc12	-0.122
OCC12CO[C@@H]3c4ccccc4[C@H](OC1)N32 (stereo partly drawn)	-0.0926
O=C(Nc1ccc(Cl)cc1)O/N=C(\c1ccccc1)c1ccccn1	-0.375
COc1cc(-n2c(=S)[nH]c3ccccc3c2=O)c(Cl)cc1Cl	6.65 (active)
CC(Cc1ccccc1Sc1ccc(O)cc1)N(C)C (stereo not drawn)	1.64
CCN1CCN(CC(=O)c2c(C)n(Cc3ccccc3)c3ccc(OC)cc23)CC1	0.191
Cc1cccc(N2C(=O)NC(=O)/C(=C\c3cccn3-c3ccc(Cl)cc3)C2=O)c1	-0.0172
O=C(COc1ccccc1)c1cn(Cc2ccccc2)c2ccccc12	-0.418
NC12CN3CN(CN(C3)C1)C2 (tested in a mixture with another compound)	-0.55
CNCC(O)c1cccc(OC(=O)c2ccccc2C)c1 (stereo not drawn)	2.34
Cc1[nH]c2ccccc2c1CCCNC1CCCCC1	0.385
Cc1ccc(-n2c(/C=C/c3ccc4c(c3)OCO4)nc3ccccc3c2=O)cc1	-0.143
CN(C)CCN=Cc1c(O)n(Cc2ccco2)c(=O)[nH]c1=O	0.184
CCOc1ccc(CC2C(=O)NC(=O)N(c3ccc(CC)cc3)C2=O)cc1 (stereo not drawn)	-0.531
Cc1ccc2nc(N3CCC(C(=O)N4CCC5(CC4)OCCO5)CC3)sc2c1	4.28 (active)
COc1cc(C2NCc3ccccc3-n3cccc32)ccc1O (stereo not drawn)	1.55
O=C(C1CCCN(c2nnc(-n3cccc3)s2)C1)N1CCC2(CC1)OCCO2 (stereo not drawn)	0.546

Compound	z-score
COC(=O)C(O)(c1ccc(N=Cc2ccccc2O)c(C)c1)C(F)(F)F (stereo not drawn)	0.286
CC(C)N1C(=O)/C(=C/C=C/c2ccco2)C(=O)N(Cc2ccco2)C1=O	6.08 (active)
COCCCn1c(-c2ccc(OC)cc2)cc(C(=O)NC2CCCCCCC2)c1C	-0.648
O=C(c1cc2ccccn2n1)N1CCC2(CC1)OCCO2	4 (active)
N#Cc1c(Cl)nc(Cl)c2c1CCN(Cc1ccccc1)C2	-0.608
COc1ccc(CCN(C)Cc2c(F)cccc2F)cc1OC	0.419
CCCCn1c(C)c(C(=O)O)c2cc(OC)ccc21	-0.364
CC/C(=N\Nc1ccccc1)c1c(O)n(C)c(=O)n(C)c1=O	-0.0457
O=C(c1cc(S(=O)(=O)N2CCCCC2)ccc1F)N1CCC2(CC1)OCCO2	-0.0595
CN1CCCC1C(O)(c1ccccc1)c1ccccc1 (stereo not drawn)	-0.0177
O=P(OCC(F)(F)C(F)F)(N1CCCCC1)N1CCCCC1	-0.0155
COc1ccc(CC2C(=O)NC(=O)NC2=O)c(OC)c1	13.6 (active)
CN(C)CC1CSCCC1(O)c1ccccc1 (stereo not drawn)	0.409
Cc1nn(Cc2ccccc2)c(C)c1C=C1C(=O)NC(=O)NC1=O	2.1
CCC(C)c1ccc(N2C(=O)NC(=O)/C(=C/c3cccn3CCOc3ccc(C)cc3)C2=O)cc1 (stereo not drawn)	0.272
O=c1c(C=NCc2cccs2)c(O)n(C2CCCCC2)c(=O)n1C1CCCCC1	-0.421
CC(C)CCn1c(=O)c(C(=O)Nc2ccccc2S(N)(=O)=O)c(O)c2ccccc21	2
c1cc2c(cc1CCNC1CCCCCC1)OCO2	0.232
O=C(c1ccc2c(c1)ncn2C1CCCCCC1)N1CCC2(CC1)OCCO2	-0.0497
Cc1[nH]c2c(Cl)cccc2c1CCN	0.371
C=C1N2CCC(CC2)C1(O)c1ccc(C)cc1 (stereo not drawn)	-0.123
CCCCCSc1cc(OC)c(CCN)cc1OC	1.67
CC1(C)CN2C(c3ccc(Cl)cc3)N2C1 (stereo not drawn)	0.161
COc1cc2[nH]c(=O)n(-c3ccccc3)c(=O)c2cc1OC	-0.252
CC(C)N(CC(O)c1cccc([N+](=O)[O-])c1)C(C)C (stereo not drawn)	-0.309

Compound	z-score
Nc1c(C(=O)OCc2ccccc2)c2nc3ccccc3nc2n1Cc1cccs1	0.248
CCN(CC)c1ccc(N=Cc2c(O)n(-c3ccc(Cl)cc3)c(=O)[nH]c2=O)cc1	0.126
COC(=O)c1ccccc1-n1c(C)nc2ccccc2c1=O	-0.159
COc1ccccc1C1=NCc2nnc(C)n2-c2ccc(Cl)cc21	0.478
Oc1ccc(C2NCc3ccccc3-n3cccc32)cc1Cl (stereo not drawn)	1.68
O=C(C1CCN(S(=O)(=O)c2ccccc2)CC1)N1CCC2(CC1)OCCO2	0.255
CC(C)CC(=O)NC(Oc1ccc(Cl)cc1)C(Cl)(Cl)Cl (stereo not drawn)	-0.379
O=C(COc1ccccc1)N1CCN(C/C=C/c2ccccc2)CC1	0.702
CN1CCC(N(C)c2nc(-c3ccccc3)nc3ccccc23)CC1	0.199
CC(C)Oc1cc(-n2c(=S)[nH]c3ccccc3c2=O)c(Cl)cc1Cl	12.9 (active)
Cc1nn(Cc2ccccc2)c(C)c1C=C1C(=O)NC(=S)NC1=O	-0.287
CCOc1cc(C2NCc3ccccc3-n3cccc32)ccc1O (stereo not drawn)	1.71
C=CCOC(=O)C1=C(C)OC(N)=C(C(=O)OCC)C12C(=O)N(CC(N)=O)c1ccccc12 (stereo not drawn)	-0.605
CCC(C)N1C(=O)/C(=C\c2ccc(N3CCCCCC3)cc2)C(=O)NC1=S (stereo not drawn)	-0.384
COc1ccc(C2NCc3ccc4c(c3-n3cccc32)OCO4)cc1O (stereo not drawn)	2.45
CC(C(N)=O)N1CC(c2ccc(Cl)cc2)CC1=O (stereo not drawn)	-0.161
O=C1NC(=O)N(c2ccc3c(c2)OCO3)C(=O)/C1=C/c1ccc(N2CCCCC2)o1	-0.618
C=CCn1c(O)c(/C=C2/C=CC=N2)c(=O)[nH]c1=O	-0.219
CCN1C(=O)C(=C/C=C/c2ccco2)C(=O)N(CC)C1=S	-0.628
CCCCn1c(O)c(C(C)=NCCCn2ccnc2)c(=O)[nH]c1=O	2.03
CCCCCSc1cc(OC)c(CCNC)cc1OC	0.115
Cn1c(O)c(C=NCc2ccco2)c(=O)n(C)c1=O	-0.19
O=c1c2ccccc2nc(CSc2ncnc3nc[nH]c23)n1-c1ccc(Cl)c(Cl)c1	-0.202
